Holding throughout (test): NCI-60 one-dose screen, 48 h (100 = growth as untreated, 0 = no growth, -100 = all killed)
Common to all, as to conditions: 10 µM unless noted

Assay [1] concerns SK-MEL-2 melanoma.
In assay [2] the test system is EKVX NSCLC.
In assay [3] the test system is SN12C renal.
Assay [4] relates to UO-31 renal.
Assay [5] concerns TK-10 renal.
In assay [6] the test system is CAKI-1 renal.
For assay [7], the system named is A498 renal.
In assay [8] the test system is CCRF-CEM leukemia.
In assay [9] the test system is MOLT-4 leukemia.

This is part of a sample that, as a whole, favours compounds with a hit. Of some 83,000 tested, about 20% had one in any assay.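 48-hour exposure, single concentration, 96-well plates; percent growth endpoint where 0 means no net growth. Active: below 10.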 A number with no mark means an inactive call. Calls of active or inactive are those of the source.

For `COc1ccc(C(=O)Cn2c(C(=O)c3ccc(OC)cc3)nc3ccccc32)cc1`, the growth was 88.4% in assay [1]; 73.3% in assay [2]; 41% in assay [3]; 35.4% in assay [4]; 51.5% in assay [5]; 25.4% in [6]. Besides, the growth in [7] was 34.2%; in [8], 0.632% (active); in assay [9], 15.6%.

Take `CN1CCN(C(=S)SCCCCOc2cc(=O)oc3ccccc23)CC1`: the growth was 73.9% in [1]; 88.1% in [2]; 88.5% in assay [3]; 72.3% in [4]; 93.3% in [5]; 93.7% in assay [6]. Also, the growth was 74.7% in assay [7], 72.5% in assay [8] and 73.2% in [9].

Take `C=C(C)[C@@H]1CCC[C@]2(C(=O)N3CCN(C)CC3)CC[C@]3(C)[C@@H](CC[C@@H]4[C@@]5(C)CC/C(=N\NC(=O)c6ccncc6)C(C)(C)[C@@H]5CC[C@]43C)[C@@H]12`: the growth in assay [1] is 106%; in [2], 111%; in [3], 80.1%; in assay [4], 73.4%; in assay [5], 116%; in assay [6] it was 80.7%. Also, the results for the growth in assay [7], in assay [8] and in assay [9] were 119%, 25.9% and 55.9%, respectively.

For `c1ccc(CCNc2c3ccccc3nc3ccccc23)cc1`, the growth in assay [1] was 86.3%; in [2] it was 36.3%; in [3], 33.1%; in assay [4] it was 24.2%; in [5], 53.2%; in assay [6], 30.3%. Also, the growth in assay [7] is -5.19% (active); in [8] it was 53.3%; in assay [9], 24.6%.

For `COC(=O)c1c2c(c(C)[n+]([O-])c1C)C(=O)C(NCc1ccc(OC)cc1)=CC2=O`, the growth was 62.3% in assay [1]; 55% in assay [2]; 0.985% (active) in assay [3]; 65.3% in assay [4]; 102% in assay [5]; 48.5% in [6]. The growth in [7] was 113%; in [8] it was 20.7%.

For the compound `C=CC(=O)Nc1ccc(Nc2nccc(-c3ccc(N4CCCC4)c(C#N)c3)n2)cc1`, the growth is -0.218% (active) in assay [1]; 66.6% in assay [2]; 41.4% in [3]; 21% in assay [4]; 26.1% in assay [5]; 18.7% in assay [6]. The growth was -36.9% (active) in assay [7], 16.7% in assay [8] and -8.84% (active) in assay [9].

With `CCOc1cccc(/C=N/NC(=O)c2cccc(Nc3ccnc(C(F)(F)F)c3)c2)c1O`, the growth is 58.7% in assay [1]; 21.3% in [2]; 33.2% in assay [3]; 17.3% in assay [4]; 49.5% in assay [5]; 18.3% in [6]. For the same compound, the figures for the growth in assay [7], in [8] and in [9] were 61.5%, 6.39% (active) and 18.2%, respectively.

Turning to `C#CC#CC#CC#CC#CC#CC#CC#CC[C@@H]1OC[C@@H](COC(=O)O[C@@H](C(=O)O[C@H]2C[C@@]3(O)[C@@H](OC(=O)c4ccccc4)[C@@H]4[C@]5(OC(C)=O)CO[C@@H]5C[C@H](O)[C@@]4(C)C(=O)[C@H](OC(C)=O)C(=C2C)C3(C)C)[C@@H](NC(=O)c2ccccc2)c2ccccc2)O1`, the growth was 105% in assay [1]; 35.2% in [2]; 21.4% in [3]; 35.2% in assay [4]; 123% in assay [5]; 81.3% in assay [6]. Further, the growth in [7] was 52.9%; in [8], 6.05% (active); in [9], 9.3% (active).

Consider `COc1ccc(-c2nn(-c3ccccc3)cc2/C=C/C(=O)NNC(=O)Nc2ccc(C)cc2)cc1`, for which the growth in assay [1] was 102%; in assay [2], 97.2%; in assay [3], 97%; in [4], 84.2%; in assay [5], 99%; in [6], 91.5%. Besides, the values for the growth in assay [7], in [8] and in [9] were 109%, 47.4% and 43%, respectively.

Regarding `O=C(Cc1cccc(OC(F)(F)F)c1)Nc1ccc(CCCCc2nnc(NC(=O)Cc3ccccn3)s2)nn1`, the growth in assay [1] was 116%; in assay [2] it was 73.8%; in [3] it was 68.5%; in assay [4], 45.1%; in [5], 65%; in assay [6], 70.4%. Besides, the growth in assay [7] was 20.6%; in assay [8] it was 43%.

As to `CC1(C)CC[C@]23CC[C@]4(C)[C@H](CC[C@@H]5[C@@]6(C)C/C(=C/c7ccncc7)C(=O)C(C)(C)[C@@H]6CC[C@]54C)[C@H]2[C@H]1OC3`, the growth in assay [1] is 80.9%; in assay [2] it was 92.3%; in assay [3], 76.7%; in [4] it was 57.1%; in assay [5], 97%; in assay [6], 66.4%. The figures for the growth in assay [7], in assay [8] and in [9] were -3.63% (active), 44.3% and 50.4%, respectively.

Take `CC1(C)N=C(N)N=C(N)N1c1ccc(CCCCc2ccccc2)c(Cl)c1`: the growth was 4.71% (active) in [1]; 53% in assay [2]; 11% in assay [3]; 49.5% in assay [4]; 15.9% in [5]; 14.1% in assay [6]. In addition, the figures for the growth in [7], in assay [8] and in [9] were 54.5%, 13.2% and 1.8% (active), respectively.

On to `Cc1ccc2nc(NC(=O)CSc3nc(-c4ccccc4)c(C#N)c4nnnn34)sc2c1`, for which the growth in assay [1] is 109%; in [2], 106%; in [3], 111%; in assay [4] it was 80.2%; in assay [5], 141%; in assay [6] it was 94.6%. Also, the growth in [7] is 109%; in assay [8], 106%; in assay [9], 99.4%.

As to `O=C1/C(=C\c2cccc3nccnc23)SC(=S)N1CCc1ccc(O)cc1`, the growth in [1] is 108%; in [2], 100%; in assay [3], 84.9%; in [4], 62.1%; in [5] it was 121%; in assay [6], 79.1%. In addition, the growth in [7] is 105%; in assay [8] it was 67.2%; in [9], 93.1%.

For the origin of these results see PubChem BioAssay (NCI).
